Source: PubChem BioAssay (NCI)
The panel holds about 83,000 compounds, 20% with a hit somewhere; the sample as a whole holds those more often.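 Cells were grown in 96-well plates and exposed to the test compound at a single concentration for 48 hours; results are reported as percent growth, with values below 10 considered active.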 Calls of active or inactive are those of the source.

system: HL-60(TB) leukemia; experiment: NCI-60 one-dose screen, 48 h (100 = growth as untreated, 0 = no growth, -100 = all killed); conditions: 10 µM unless noted

| SMILES | growth |
| --- | --- |
| COc1c(F)ccc(C(=O)Nc2ccc3nc(NC(=O)C4CCCN(S(=O)(=O)c5cccc(Cl)c5)C4)sc3c2)c1F (stereo not given) | 76.8% (inactive) |
| O=C1NC(=O)c2c1c1c3cc(Br)ccc3[nH]c1c1oc3ccc(F)cc3c21 | 44.6% (inactive) |
| COc1ccc(SC2c3cc(OC)ccc3Oc3nc(N)c(C#N)c(N)c32)cc1 (stereo not given) | 64.7% (inactive) |
| NS(=O)(=O)c1ccc(N2N=C(c3ccc(NC(=O)Nc4ccccc4)cc3)CC2c2ccc(Br)cc2)cc1 (stereo not given) | -4.8% (active) |
| COc1ccc2[nH]cc(-c3nc(N)nnc3-c3cn(C)c4ncc(Br)cc34)c2c1 | -44.9% (active) |
| COc1cccc(/C=N/NC(=O)c2ccc3nc(-c4ccc(Cl)cc4)[nH]c3c2)c1O | -43.4% (active) |
| CCCCCCCCCc1ccc(C(=O)Nc2cc(C)ccc2C(=O)OC)cc1 | 97.1% (inactive) |
| CCCSc1nc(Nc2ccc(S(N)(=O)=O)cc2)c(C#N)c(-c2cc(OC)c(OC)c(OC)c2)n1 | -40.3% (active) |
| CCOC(=O)CNC(=O)CN(Cc1ccccc1)C(=O)[C@@]1(C)CCC[C@]2(C)[C@H]3CC4C(C(C)C)=C[C@]3(CC[C@H]21)[C@@H]1C(=O)CCC(=O)[C@H]41 | 2.73% (active) |
| Nc1nc(-c2ccccc2)cs1 | 18.9% (inactive) |
| O=C1CCCc2cc(OCC(=O)N3CCCCC3)ccc2N1 | 91.9% (inactive) |
| Cn1cc(NC(=O)c2cc(NC(=O)c3ccc(/C=C/c4ccccc4)cc3)cn2C)cc1C(=O)NCCCN1CCOCC1 | -37.6% (active) |
| COc1ccc(NC(=O)Cn2c(O)c(N=Nc3ccc(S(N)(=O)=O)cc3)c3ccccc32)cc1 | 96.9% (inactive) |
| COc1cccc(-c2ccc(/C=N/NC(=O)c3[nH]c4ccc(Br)cc4c3-c3ccccc3)o2)c1 | -38.4% (active) |
| S=C(Nc1ccc(OCc2nc3ccccc3[nH]2)cc1)NC1CCCCC1 | 103% (inactive) |
| CC12CC[C@@H]3[C@]4(C)COC(c5cn[nH]c5-c5cccc(Cl)c5)O[C@@H]4CC[C@@]3(C)[C@@H]1CC(C1=CCOC1=O)O2 (stereo not given in full) | 22.3% (inactive) |
| Cc1cc(C(NC(=O)CCCCCNc2cccc3c2C(=O)N(C2CCC(=O)CC2=O)C3=O)c2cccc(N(C)C)c2)c(O)c2ncccc12 (stereo not given) | -15.3% (active) |
| CC(C)(C)OC(=O)/C=C/c1cccc2c1C(=O)NC(C)(c1cc3cc(Cl)ccc3oc1=O)N2 (stereo not given) | -6.16% (active) |
| O=C1CCC(N2C(=O)c3cccc(NCCOCCOCCOCCC(=O)NCCCC(=O)NC(c4ccc5c(c4)OCO5)c4cc(Cl)c5cccnc5c4O)c3C2=O)C(=O)C1 (stereo not given) | -14.1% (active) |
| Nc1n[nH]c2cccc(C#Cc3cccc(NC(=O)Nc4cc(C(F)(F)F)cc(C(F)(F)F)c4)c3)c12 | -9.4% (active) |

| SMILES | growth |
| --- | --- |
| CN1CCCN(Cc2ccc(C(=O)Nc3cccc(Nc4ccc5c(O)cccc5n4)c3)cc2C(F)(F)F)CC1 | -7.86% (active) |
| COc1ccc(-c2cc(C)nc3[nH]c(=O)sc23)cc1 | 75.6% (inactive) |
| CN(C)c1nc(NCCNS(=O)(=O)c2ccc(C(=O)/C=C/c3ccccc3)cc2)nc(N2CCOCC2)n1 | 33% (inactive) |
| COc1ccc(N=Nc2c(N)nn3c(-c4ccc(F)cc4)ccnc23)cc1 | 95.3% (inactive) |
| Cc1ccc2c(c1)C(=O)/C(=C/c1c[nH]c3ccccc13)S2 | 14.9% (inactive) |
| COc1cc(/C=C/C(=O)c2ccc(NC(=O)CN3C(=O)NC(C)(c4ccccc4)C3=O)cc2)cc(OC)c1OC (stereo not given) | -11.5% (active) |
| O=C1CCC(N2Cc3cc(NC(=O)COc4ccccc4)ccc3C2=O)C(=O)N1 (stereo not given) | 6.3% (active) |
| COc1cc2c(c(OC)c1OC)C(=O)CC(c1cccc(NC(=O)c3cccc([N+](=O)[O-])c3)c1)O2 (stereo not given) | 26.1% (inactive) |
| COc1sc(/C=N/NC(=O)c2[nH]c3ccc(Br)cc3c2-c2ccccc2)cc1Cl | -42.8% (active) |
| CCOC(=O)c1ccc(Nc2nc(NN)nc(-c3ccc(F)cc3)c2C#N)cc1 | 88% (inactive) |
| COc1cc(CNC(=O)/C=C/c2ccc3c(c2)OCO3)ccc1OCc1cn(-c2cccc(C(F)(F)F)c2)nn1 | 69.7% (inactive) |
| O=C(O)c1ccc(-c2ccc(/C=N/NC(=O)c3[nH]c4ccc(Br)cc4c3-c3ccccc3)s2)cc1 | -5.49% (active) |
| CN1CCN(c2ccc(C(=O)/C=C/c3cc(C(F)(F)F)ccc3Cl)cc2)CC1 | -29.3% (active) |
| O=C1Nc2ccc(F)cc2/C1=C/c1cccc(OCc2ccccn2)c1 | 7.92% (active) |
| COc1ccc(OC)c(Cn2cc(C#N)c(N)c2C(=O)c2ccc(Br)cc2)c1 | 20.7% (inactive) |
| CCOC(=O)C1=C(N)N(c2ccccc2)C2=C(C(=O)CC(C)(C)C2)C1c1ccccc1OC (stereo not given) | 99.2% (inactive) |
| COc1ccc(-c2cc(-c3cc(C(=O)c4ccc(Br)cc4)n4ccc(C)cc34)nc(N)c2C#N)cc1 | 96.6% (inactive) |
| COc1c2c(cc3c1C(CCc1ccccc1)N(C)CC3)OCO2 (stereo not given) | -28.3% (active) |
| CC(=O)Nc1ccc(-c2cn(-c3cccc(C(=O)Nc4cccc(OC(F)(F)F)c4)c3)nn2)cn1 | 95.1% (inactive) |
| O=C(Nc1cccc(-n2cnc3cc(-c4ccc(O)cc4)ccc32)c1)C1CC1 | -16.7% (active) |
